Structures are written as SMILES. Results filed as inconclusive are left out. Calls of active or inactive are those of the source. Cut-off read from the data, not from the text of the source: active = toxicity enhancement factor above about 0.054; inconclusive = between about 0.00067 and that limit; inactive = weaker than that.

A short description of the experiment: MRP-overexpressing cell chemosensitization – dose response (AID 741). Conditions: MRP-overexpressing cells, viability with/without cytotoxic drug; slope difference: measured here: slope difference tox minus reversal, stronger effect = higher value; toxicity enhancement factor: stronger effect = higher value; viability: measured here: viability series, compound alone, at 10 µM, stronger effect = lower value.

For the molecule `COC(=O)Nc1ccc(S(=O)(=O)Nc2cccc3ccccc23)cc1`, the slope difference was -0.0221; the toxicity enhancement factor was -0.0003 (inactive); the viability (commonly a read-out of living cells in per cent, often relative to untreated cells) came out at 77.7%.

For the molecule `COc1ccc(C(=O)Nc2nc3ccccc3[nH]2)cc1OC`, the slope difference was -0.0153, the toxicity enhancement factor was -0.0002 (inactive) and the viability came to 87.3%.

In the case of `COC(=O)c1ccccc1NC(=O)c1cccs1`, the slope difference was -0.205, the toxicity enhancement factor is -0.0023 (inactive) and the viability worked out at 87.5%.

In the case of `CC1(C)CC(=O)C2=C(C1)N(c1ccccc1)C(N)=C(C#N)C2c1ccccc1` (stereo unspecified), the slope difference was 3.21, the toxicity enhancement factor is 0.108 (active) and the viability worked out at 73.3%.

Turning to `Cc1ccc(N2C(N)=C(C#N)C(c3cccnc3)C3=C2CC(C)(C)CC3=O)cc1` (stereo unspecified), the slope difference was 2.48, the toxicity enhancement factor is 0.0915 (active) and the viability stood at 57.5%.

Turning to `Cc1cccc(Cn2c(NCC(C)O)nc3c2c(=O)n(C)c(=O)n3C)c1` (stereo unspecified), the slope difference was -0.509, the toxicity enhancement factor is -0.0055 (inactive) and the viability was found to be 93.7%.

For `O=C(NCc1ccccn1)c1cn(CCc2ccccc2)nn1`, the slope difference is -0.117, the toxicity enhancement factor is -0.0012 (inactive) and the viability worked out at 97.1%.

As to `CC(C)CCn1c(=O)c2ccccc2n2c(CN(C)Cc3ccccc3)nnc12`, the slope difference stood at 2.35, the toxicity enhancement factor is 0.0598 (active) and the viability is 82.3%.

Consider `CC(Cc1ccc(O)c(O)c1)C(C)Cc1ccc(O)c(O)c1` (stereo unspecified), for which the slope difference is -0.864, the toxicity enhancement factor is -0.009 (inactive) and the viability was found to be 86.2%.

Consider `CS(=O)(=O)Nc1ccc([N+](=O)[O-])cc1Oc1ccccc1`, for which the slope difference was -0.667, the toxicity enhancement factor is -0.0071 (inactive) and the viability is 97.8%.

For `CC(C)(C)C(=O)[C@@H]1[C@@H]2C(=O)N(C3CCCCC3)C(=O)[C@@H]2[C@H]2c3ccccc3C=CN12`, the slope difference amounted to 2.83, the toxicity enhancement factor is 0.061 (active) and the viability is 85.2%.

As to `O=C(COc1ccccc1)N1CCN(c2ncnc3c2cnn3-c2ccccc2)CC1`, the slope difference was -0.402, the toxicity enhancement factor was -0.0084 (inactive) and the viability was 53.8%.

The values are drawn from PubChem BioAssay AID741 (SRMLSC, 2007).
